CYP2C19 inhib: blocks human cytochrome P450 2C19. P33261. CYP2C19 Supersomes, luciferin-H EGE luminescence, 30 min. inhibition, % at 5 µM. 21% of 96,000 active. AID 778;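 active = CYP2C19 inhibition above a set limit at 5 µM in the primary screen, cut at about 50% in these data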;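 note: plate controls were negative control wells for no effect and 2.5 mM tranylcypromine positive control for full effect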
Target sequence (P33261 whole entry, looked up): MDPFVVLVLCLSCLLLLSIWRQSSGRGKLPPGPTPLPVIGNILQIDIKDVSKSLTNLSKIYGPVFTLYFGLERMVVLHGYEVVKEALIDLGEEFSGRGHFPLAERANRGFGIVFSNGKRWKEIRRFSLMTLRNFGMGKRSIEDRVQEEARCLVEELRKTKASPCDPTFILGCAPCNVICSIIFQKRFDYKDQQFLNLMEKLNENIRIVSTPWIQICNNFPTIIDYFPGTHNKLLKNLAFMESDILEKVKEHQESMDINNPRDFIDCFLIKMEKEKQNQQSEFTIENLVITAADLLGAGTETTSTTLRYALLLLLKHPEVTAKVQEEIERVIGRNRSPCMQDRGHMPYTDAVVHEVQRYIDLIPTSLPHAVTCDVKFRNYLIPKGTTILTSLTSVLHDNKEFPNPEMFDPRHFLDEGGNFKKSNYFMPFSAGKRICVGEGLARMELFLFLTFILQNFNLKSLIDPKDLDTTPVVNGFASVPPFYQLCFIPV
CYP2C9 activ: CYP2C9 (human) activation. 1.4% of 96,000 active. P11712. recombinant CYP2C9, luciferin-H conversion, luminescence; stronger effect = higher value; factor 1 = untreated enzyme, 0 = blocked. activation factor at 5 µM. AID 1024;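 active = activation factor of 2 or more for CYP2C9 at a 5 µM dose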;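 note: 0 = sulfaphenazole-blocked wells and 1 = vehicle-only wells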
CYP2C19 activ: activators of human cytochrome P450 2C19; 96,000 tested, under 10 active; activation factor at 5 µM; P33261; recombinant CYP2C19, luciferin-H EGE luminescence; stronger effect = higher value; 0 = fully inhibited enzyme, 1 = untreated enzyme;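 active = activation factor of at least 2 at 5 µM in the primary screen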;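 note: 0 = wells with 2.5 mM tranylcypromine and 1 = vehicle-only wells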
E-sel TNF inh: TNF alpha driven E-selectin expression inhibition | AID 1246 | HUVEC TNFa-induced E-selectin immunofluorescence, high content | inhibition, % at 2 µM | 0.71% of 120,000 active;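 active = inhibition above the batch mean plus 3 SD, and confirmed as a hit on visual image review, cut at about 43% in these data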;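 note: 0% = TNF-stimulated DMSO wells and 100% = unstimulated control wells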
CYP2C9 inhib: inhibitors of human CYP2C9. P11712. CYP2C9 Supersomes, luciferin-H conversion, luminescence. inhibition, % at 5 µM. 20% of 96,000 active. AID 777;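 active = blocking of liver enzyme CYP2C9 beyond about 50% at 5 µM, limit read from the data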
F-actin modifier: modifiers of cytoskeleton assembly. HUVEC TNFa F-actin phalloidin imaging, high content. inhibition, % at 2 µM. 0.18% of 91,000 active. AID 836;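 active = inhibition above the batch mean plus 3 SD and confirmed as a hit by visual image inspection, cut at about 30% in these data, passing the limit was not always enough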
Numbers without * were called inactive; . = no result shown. Only some compounds are listed: those with a hit (about 22% of all), similar ones and a draw of the others.

SMILES	CYP2C19 inhib	CYP2C9 activ	CYP2C19 activ	E-sel TNF inh	CYP2C9 inhib	F-actin modifier
Cc1ccc(S(=O)(=O)N2CCN(C(=O)c3nn(C(C)C)c(=O)c4ccccc34)CC2)cc1C	38.4	0.4	0.6	-10.4	58.6*	20.4
O=C(N/N=C/c1ccccc1Br)c1ccc(CSc2cccc3cccnc23)cc1	44.6	0.5	0.6	26.2	50.5*	1.6
CN(C)[C@H]1N(C(=O)c2ccc(Br)cc2)N=C2c3ccccc3S(=O)(=O)N21	44.7	0.4	0.6	10.9	56.8*	.
Cc1oc2cc(O)ccc2c(=O)c1N1C(=O)c2ccccc2C1=O	-7.8	2.2*	1.1	.	-118.4	3.4
Nc1nc2ccc(C(=O)Nc3ccccc3)cc2s1	15.9	1	0.8	16.4	4.3	25.5
COc1c(S(=O)(=O)n2nc(C)cc2C)ccc(Cl)c1Cl	51.7*	2.3*	0.5	-0.1	-131.5	-30.1
CC(NC(=O)CCc1nnc(-c2ccccc2)o1)c1ccccc1 (stereo not drawn)	.	.	.	-19.2	.	.
CCOC(=O)N1CCN(c2cc(N3CCN(CC)CC3)c(F)cc2[N+](=O)[O-])CC1C (stereo not drawn)	22.6	0.7	0.8	-25.3	34.0	-16.0
CCOC(=O)c1c(N)sc(C(=O)N(C)C)c1C	46.6	1.3	0.5	4.4	-32.5	-1.9
Cc1cccc(Oc2sc(C(=O)c3ccccc3)c(N)c2C#N)c1	60.9*	0.5	0.4	.	46.6	5.0
Cc1cc2cccc(C)c2nc1SCC(=O)NCC1CCCO1 (stereo not drawn)	.	.	.	6.2	.	.
CCOC(=O)c1c(C)oc2cc(Br)c(OC(=O)N3CCOCC3)cc12	75.8*	0.5	0.2	.	51.4*	11.4
CCOC(=O)C1=C(C)NC2=C(C(=O)CCC2)C1c1cccs1 (stereo not drawn)	73.7*	0.4	0.3	-22.3	64.5*	.
COc1ccc2nc3c(cc2c1)c(NC(=O)C1CCCO1)nn3CC(C)C (stereo not drawn)	48.5	0.3	0.5	.	66.4*	16.6
COc1ccc(CNC(=O)c2csc(Cc3ccccc3)n2)cc1	87.5*	0.4	0.1	-2.2	59.3*	-19.6
O=C(C1CC1)N(CCc1ccccc1)Cc1nc2ccccc2c(=O)[nH]1	55.8*	0.4	0.4	25.0	58.0*	-20.3
Cc1cc(C(=O)CSc2n[nH]c(N)n2)c(C)n1C1CC1	-14.4	1.8	1.1	-7.2	-77.3	-1.0
Cc1ccc(C)c(N(CC(=O)NC2CCCC2)C(=O)CCCC(=O)Nc2ccccn2)c1	80.1*	0.2	0.2	-52.7	83.4*	.
O=C(O)C1CCCCC1C(=O)NCCCn1ccnc1 (stereo not drawn)	15.9	0.9	0.8	-36.2	13.7	6.8
Cn1c(=O)c2c(nc(Sc3ncccn3)n2Cc2ccccc2Cl)n(C)c1=O	11.3	0.8	0.9	-6.8	21.6	3.2
O=C(Cn1cc2c(n1)CCCC2)NCc1cccc(Cl)c1	47.7	1.9	0.5	-29.6	-92.9	.
COc1cccc(C(=O)Nc2ccc(NC(=O)C(C)(C)C)cn2)c1	-3.0	1.1	1	16.4	-12.8	6.8
Fc1ccc(CN(Cc2ccccc2)C(c2cccs2)c2nnnn2C2CCCCC2)cc1 (stereo not drawn)	-6.4	0.8	1.1	9.5	22.6	-7.4
CCOC(=O)c1ccccc1NC(=O)c1cc2sccc2n1C	79.3*	0.4	0.2	-29.6	61.7*	-15.0
Cc1ccc(S(=O)(=O)NC(CC(C)C)C(=O)NCc2ccco2)cc1 (stereo not drawn)	53.5*	0.4	0.5	12.3	55.9*	.
SMILES	CYP2C19 inhib	CYP2C9 activ	CYP2C19 activ	E-sel TNF inh	CYP2C9 inhib	F-actin modifier
CCOC(=O)/C=C1\NC(=O)C(C)S1 (stereo not drawn)	4.9	2.1*	1	-0.5	-109.5	.
COc1ccccc1OCC(=O)Nc1ccc(S(=O)(=O)Nc2cc(C)nc(C)n2)cc1	-16.5	1.1	1.2	.	-12.3	-13.6
CCc1nnc(NC(=O)C(NS(=O)(=O)c2ccc3c(c2)OCCO3)C(C)C)s1 (stereo not drawn)	94.6*	0.1	0.1	8.2	89.6*	9.4
CCc1nc(SCC(=O)Nc2ccc3c(c2)OCCO3)c2oc3ccccc3c2n1	24.5	0.5	0.8	5.9	51.7*	6.7
N#Cc1c(N)nc2c(c1-c1ccccc1)CCCC2	13.7	1.2	0.9	-24.6	-24.7	.
COc1ccc(C(=O)c2ccc(CC#N)s2)cc1	56.2*	0.9	0.4	39.0	5.7	50.2
CCn1c(=O)c(C(=O)Nc2ncccc2C)c(O)c2ccccc21	.	.	.	25.0	.	.
COc1cc(C=O)ccc1OCCOCCOc1cc(C)ccc1Cl	49.9	0.5	0.5	26.6	51.8*	-17.3
N#Cc1c(N)nc2c(c1-c1ccncc1)CCCCCC2	.	.	.	-5.5	.	-2.1
Cc1ccc(C(C)C)c(Oc2nnnn2-c2ccccc2)c1	90.6*	0.2	0.1	12.7	75.9*	-26.3
COc1ccc(C/C(O)=C(\C#N)c2nc3ccccc3[nH]2)cc1OC	-3.2	0.5	1	-6.9	50.5*	-29.4
CCOC(=O)C(/C=C(\C#N)C(=O)OCC)=C(/N)N1CCN(c2ccccc2)CC1	25.5	0.7	0.7	11.0	32.6	19.1
CCCCNC(=O)CC1N=C2c3ccccc3N=C(SCC(=O)Nc3ccc(OC)cc3)N2C1=O (stereo not drawn)	18.1	0.4	0.8	.	59.7*	-18.4
C=CCn1c(=O)/c(=C2/Sc3cc(OC)ccc3N2C)s/c1=C1\C(=O)N(CC)C(=S)N1C	.	.	.	-39.9	.	.
Cc1nnc(NC(=O)CCC(=O)NCc2ccco2)s1	5.6	1	0.9	.	1.4	22.3
CCOC(=O)C1=C(c2ccccc2)N(C)C(=O)NC1c1ccc(O)c(OC)c1 (stereo not drawn)	69.4*	0.6	0.3	65.9*	43.8	-12.4
O=C(c1cc2c(=O)oc3ccccc3c2s1)N1CCOCC1	-7.4	1	1.1	.	-3.5	-1.5
COC(=O)c1cc(C(=O)OC)cc(N2C(=O)CN=C2Nc2nc(C)cc(C)n2)c1	1.0	1	1	-56.6	-1.3	8.7
O=[N+]([O-])c1ccc(-c2csc(NN=C3CCCC3)n2)cc1	.	.	.	-6.8	.	.
COc1ccc(O)c(-c2cc(-c3cccs3)[nH]n2)c1	36.8	0.3	0.6	-4.0	73.7*	-11.6
O=C(Cn1nnc(-c2cccc(C(F)(F)F)c2)n1)N1CCOCC1	-0.8	3.3*	1	.	-229.9	.
COCCN(Cc1cc2cc(C)cc(C)c2nc1Cl)C(=O)Nc1ccccc1	39.1	0.3	0.6	-19.2	67.2*	-29.2

Screens: PubChem, several laboratories
